Data taken from PubChem BioAssay (EPA / NIEHS).
Inconclusive results are not listed. Calls of active or inactive are those of the source. Rule for the calls: active = hit-call score of the fitted dose curve at least 0.9, where 1 is the maximum; inconclusive = response in the unintended direction; inactive = score below 0.9.

Tests used:
[1] = TOX21_p53_BLA_p2_viability: Viability Assessment in the Tox21 HCT-116 p53 Agonism Beta-lactamase Assay, Phase 2 (AID 2283591);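 note: compound exposure lasted 16 h at 37 °C; actives lower the ATP signal meaning cytotoxicity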
Procedure, shortened: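 HCT-116 p53-bla cells (4000/well) rested 5 h at 37C, then received compounds in DMSO (217-fold dilution) for 16 h at 37C, 5% CO2. After the CCF4 read, CellTiter-Glo was added; ATP luminescence was read after 30 min at room temperature.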

[2] = target: Cellular tumor antigen p53 (Homo sapiens) (UniProt P04637); test: TOX21_p53_BLA_p2_ratio: Tox21 HCT-116 p53 Agonism Beta-lactamase Assay, Ratio, Phase 2 (AID 2283592)
Procedure, shortened: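 HCT116 p53-bla; 4000 cells/well; 5 h pre-incubation; cpd in DMSO, 217-fold dilution; 16 h 37C/5% CO2; CCF4-AM 2 h RT; Ex 405, Em 460/530 ratio; DMSO = baseline; positive fitting direction.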

[3] = TOX21_p53_BLA_p4_viability: Viability Assessment in the Tox21 HCT-116 p53 Agonism Beta-lactamase Assay, Phase 4 (AID 2283597);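 note: hits lower the luminescence signal meaning cytotoxicity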
Procedure, shortened: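 Cells plated, 5 h pre-incubation; DMSO compounds pinned (217-fold dilution); 16 h, 37C/5% CO2; CCF4-AM 2 h RT; CellTiter-Glo 30 min RT; luminescence read.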

[4] = target: Cellular tumor antigen p53 (Homo sapiens) (UniProt P04637); test: TOX21_p53_BLA_p5_ratio: Tox21 HCT-116 p53 Agonism Beta-lactamase Assay, Ratio, Phase 5 (AID 2283599)
Procedure, shortened: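 HCT-116 cells carrying a p53-inducible beta-lactamase reporter were seeded at 4000 cells/well and dosed after 5 h with compound in DMSO (217-fold dilution). After 16 h at 37C, CCF4-AM substrate was added for 2 h, and the 460/530 nm emission ratio was scored as gain-of-signal versus DMSO.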

[5] = TOX21_p53_BLA_p5_viability: Viability Assessment in the Tox21 HCT-116 p53 Agonism Beta-lactamase Assay, Phase 5 (AID 2283600)
Procedure, shortened: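 4000 cells/well; 5 h pre-incubation; DMSO compounds pin-transferred, 217-fold dilution; 16 h, 37C/5% CO2; CCF4-AM 2 h RT; CellTiter-Glo 30 min RT; luminescence.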

[6] = target: Cellular tumor antigen p53 (Homo sapiens) (UniProt P04637); test: TOX21_p53_BLA_p4_ratio: Tox21 HCT-116 p53 Agonism Beta-lactamase Assay, Ratio, Phase 4 (AID 2283601)
Procedure, shortened: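 HCT116 cells carrying an inducible beta-lactamase reporter were plated at 4000 cells/well, rested 5 h, then exposed to compounds in DMSO (217-fold dilution) for 16 h at 37C. CCF4-AM substrate was loaded 2 h at room temperature; 460/530 nm emission ratio scored gain-of-signal versus DMSO.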

Measured: outcome

Cellular tumor antigen p53 (Homo sapiens), sequence (P04637 whole entry, looked up): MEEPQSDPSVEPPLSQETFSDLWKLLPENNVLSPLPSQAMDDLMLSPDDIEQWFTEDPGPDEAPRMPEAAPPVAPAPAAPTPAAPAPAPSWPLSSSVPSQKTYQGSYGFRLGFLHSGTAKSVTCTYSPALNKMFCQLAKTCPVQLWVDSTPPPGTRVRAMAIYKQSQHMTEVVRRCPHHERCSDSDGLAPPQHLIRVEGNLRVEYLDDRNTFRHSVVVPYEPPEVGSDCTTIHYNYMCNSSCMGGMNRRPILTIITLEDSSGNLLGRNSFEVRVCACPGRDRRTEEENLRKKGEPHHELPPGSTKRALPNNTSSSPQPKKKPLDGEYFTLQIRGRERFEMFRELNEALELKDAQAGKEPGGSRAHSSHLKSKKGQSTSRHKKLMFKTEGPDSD

CCCC(C)C(=O)O (centres undefined)
not listed: [6]
inactive: all other assays above

CCCCCSCCCCC
not listed: [6]
inactive: all other assays above

O=C(O[C@H]1CN2CCC1CC2)N1CCc2ccccc2[C@@H]1c1ccccc1
inactive: all assays above

Cc1ccc(N=Nc2c(O)c(C(=O)O)cc3ccccc23)c(S(=O)(=O)O)c1
not listed: [5]
inactive: all other assays above

COc1cc(-c2ccc(N=C=O)c(OC)c2)ccc1N=C=O
not listed: [5]
inactive: all other assays above

CCCCCOC(=O)Nc1nc(=O)n([C@@H]2O[C@H](C)[C@@H](O)[C@H]2O)cc1F
inactive: all assays above

CCC(C)=NO[Si](C)(ON=C(C)CC)ON=C(C)CC
inactive: all assays above

Nc1ncnc(Nc2ccc(Cl)cc2)n1
inactive: all assays above

C=CC(=O)OCCCCCCCC
inactive: [1] | [2] | [3] | [5]

CCCC(C)CC (centres undefined)
inactive: [1] | [2] | [3] | [5]

CC1=C2[C@@H]([C@H](C)CC[C@H]2/C=C(\C)C(=O)O)[C@H](O)C1
not listed: [5]
inactive: all other assays above

CN(C)C/C=C(/c1ccc(Br)cc1)c1cccnc1
inactive: all assays above

CC(=O)c1cc(C)oc1C
inactive: all assays above

Cc1cc(Cl)c(C)cc1Cl
not listed: [5]
inactive: all other assays above
